aSyn UTR act = Activators via SNCA 5'UTR binding, MLPCN | actives 7.1% (n = 300,000) | alpha-synuclein 5'UTR reporter, activators screen | activity score, % (tested at 7.5 µM), hits read low; in the data active means activity score below about -60%
* hit, by the source's call. These entries were drawn from the full list.

Results for O=C(/C=C/c1ccc2c(c1)OCO2)NCc1ccco1 ?
aSyn UTR act: -68*

What do the screens show for `O=C1/C(=C/c2ccccc2)CCC1C1CCCC1` (stereo not drawn)?
aSyn UTR act: -73*

Results for O=C(Nc1ccc2oc(-c3ccc(Cl)c(Cl)c3)nc2c1)c1ncn[nH]1 ?
aSyn UTR act: -168*

How did N#Cc1c(/N=C/c2cccs2)sc2c1CCCCC2 do in these assays?
aSyn UTR act: -186*

What do the screens show for `O=C(Nc1ccc2c(c1)OCCO2)c1ccccn1`?
aSyn UTR act: 88

Results for Fc1ccc(-c2ccc(Nc3cccc(F)c3)nn2)cc1 ?
aSyn UTR act: -131*

What do the screens show for `CCS(=O)(=O)c1nc(S(=O)(=O)c2ccc(C)cc2)c(N2CC(C)OC(C)C2)s1` (stereo not drawn)?
aSyn UTR act: -105*

What do the screens show for `CCOC(=O)c1cn2nc(SCc3ccccc3)nc2nc1C`?
aSyn UTR act: -105*

What do the screens show for `CC(=O)Nc1ccc(OCc2nnc(-c3ccc(Cl)cc3)o2)cc1`?
aSyn UTR act: -96*

Results for Cn1c(/C=C/c2ccc(Cl)cc2)nc2ccccc2c1=O ?
aSyn UTR act: -181*

Results for CCOc1ccc(C(Nc2cccnc2)c2cc(Cl)c3cccnc3c2O)cc1 (stereo not drawn) ?
aSyn UTR act: 67

Results for Cn1c(COc2ccccc2)nc2ccccc21 ?
aSyn UTR act: -99*

Results for NNC(=O)c1ccc(COc2ccc3c(c2)CCC3)o1 ?
aSyn UTR act: -74*

How did COc1ccc(C(=O)c2cnc(/N=C/N(C)C)s2)cc1 do in these assays?
aSyn UTR act: -93*

How did CC(=O)Nc1cnc(NC(=O)c2cccc(F)c2)cc1C do in these assays?
aSyn UTR act: -148*

Results for O=C(Nc1ccccc1)ON=C1c2ccccc2-c2ccccc21 ?
aSyn UTR act: -106*

How did COc1ccc(/C=N\n2nnc3ccccc32)cc1 do in these assays?
aSyn UTR act: 73

Results for O=C(Nc1ccccc1)Nc1ccc(Cl)nc1Cl ?
aSyn UTR act: -93*

What do the screens show for `COc1cc(C(F)(F)F)ccc1C(=O)NCCc1ccco1`?
aSyn UTR act: -163*

Results for COc1cc(NC(=O)c2cc3sccc3n2C)cc(OC)c1 ?
aSyn UTR act: -232*

Results for Cc1ccc(NC(=O)c2ccc(N/N=C/c3cccc(O)c3)c([N+](=O)[O-])c2)cc1 ?
aSyn UTR act: 42

Results for CC(C)(C)c1ccc(-c2csc(NNC3=NCCCCC3)n2)cc1 ?
aSyn UTR act: -78*

How did NC(=O)c1sc2nc(-c3cccnc3)ccc2c1N do in these assays?
aSyn UTR act: -102*

Results for O=C(CSc1nc(-c2ccccc2)ns1)N1CCOCC1 ?
aSyn UTR act: -110*

Results for O=C(N/N=C/c1ccc(-c2ccccc2[N+](=O)[O-])o1)[C@H]1C[C@@H]1c1ccccc1 ?
aSyn UTR act: -79*

What do the screens show for `COc1ccc(/C=N\NC(=O)C2CCCC2)cc1Br`?
aSyn UTR act: -95*

How did O=C(CCCC(=O)N1CCN(c2ccccc2F)CC1)c1ccccc1 do in these assays?
aSyn UTR act: -76*

Results for Cc1cccc(-n2ncc3c(NCc4cccnc4)ncnc32)c1 ?
aSyn UTR act: -142*

Results for O=C(Nc1ccc(-c2cn3ccsc3n2)cc1)C1CCCC1 ?
aSyn UTR act: -95*

How did CCCCOC(=O)Nc1ccc(N2CCOCC2)cc1 do in these assays?
aSyn UTR act: -163*

What do the screens show for `CCCOc1ccc(C(=O)NNC(=S)NC(=O)c2ccccc2)cc1`?
aSyn UTR act: 80

How did O=Nc1c2nc3ccccc3n(O)c-2c2ccccc12 do in these assays?
aSyn UTR act: -129*

What do the screens show for `O=C(N/N=C/c1cc2c(cc1Br)OCO2)c1cc2ccccc2o1`?
aSyn UTR act: -66*

How did CC(C)=CC(=O)OCc1cc([N+](=O)[O-])cc2c1OCOC2 do in these assays?
aSyn UTR act: -110*

What do the screens show for `O=C(N/N=C/c1cccc(F)c1)c1ccc(Cl)cc1`?
aSyn UTR act: -150*

Results for COc1ccccc1C(=O)Nc1nnc(-c2ccc(F)cc2)s1 ?
aSyn UTR act: -132*

How did CCC(=O)c1ccc(N2CCCCC2)c(F)c1 do in these assays?
aSyn UTR act: -68*

How did c1ccc(-n2ncc3c(NCc4ccccn4)ncnc32)cc1 do in these assays?
aSyn UTR act: -69*

What do the screens show for `O=C(NCc1ccccc1)C(=O)Nc1cccc(C(=O)O)c1`?
aSyn UTR act: 74

How did Oc1ccc(F)cc1-c1cc(-c2ccc3c(c2)OCCO3)n[nH]1 do in these assays?
aSyn UTR act: -151*

What do the screens show for `Cc1nc(NC(=O)C2CC2)sc1C(=O)Nc1ccccc1Cl`?
aSyn UTR act: -164*

What do the screens show for `Cc1nc(OCc2ccccc2)c2sc3nc4c(cc3c2n1)COC(C)(C)C4`?
aSyn UTR act: -185*

How did c1ccc(-c2cnnc(N3CCOCC3)n2)cc1 do in these assays?
aSyn UTR act: -110*

How did Clc1ccc2oc(-c3cccnc3)nc2c1 do in these assays?
aSyn UTR act: -119*

What do the screens show for `C/C(=N\Nc1ncnc2sc(C)c(C)c12)c1ccccn1`?
aSyn UTR act: 105

What do the screens show for `COc1cc(/C=N/Nc2ccc(C(F)(F)F)cn2)ccc1O`?
aSyn UTR act: -147*

How did O=C(Nc1sc2c(c1C(=O)O)CCCC2)c1ccc(F)cc1 do in these assays?
aSyn UTR act: -94*

What do the screens show for `COc1ccccc1-c1ccc(=O)n(CC(=O)NCc2cccs2)n1`?
aSyn UTR act: -73*

What do the screens show for `CC(=O)c1ccc(NC(=O)c2cccc(S(=O)(=O)N3CCN(C)CC3)c2)cc1`?
aSyn UTR act: -112*

Results for CCOc1ccc(N=NC2C(=O)N(C(N)=S)N=C2C)cc1 (stereo not drawn) ?
aSyn UTR act: -142*

How did CCc1ccc(C(O)(CC(C)C)C(CN2CCOCC2)c2ccccc2)cc1 (stereo not drawn) do in these assays?
aSyn UTR act: 57

Results for CCOC(=O)c1sc(Nc2nc3ccc(OC)cc3s2)cc1C ?
aSyn UTR act: -69*

How did COc1ccc(COc2cc(-c3cccc(OC)c3)nc3ccc(NC(=O)C(C)C)cc23)cc1 do in these assays?
aSyn UTR act: -135*

Results for COc1ccc(-c2ccc3c(N)c(C(=O)c4cccc(OC)c4)sc3n2)cc1 ?
aSyn UTR act: -71*

Results for N=C1C(c2nc3ccccc3[nH]2)=C(O)CN1c1ccc(F)cc1 ?
aSyn UTR act: -65*

How did Cc1cc(C)cc(NC(=S)Nc2ccccn2)c1 do in these assays?
aSyn UTR act: -105*

Results for Cc1ccccc1SCCNC(=O)c1ccccc1Br ?
aSyn UTR act: -107*

What do the screens show for `O=C(Nc1ccc(/C=C/c2nc3ccccc3o2)cc1)c1ccc(F)cc1`?
aSyn UTR act: -117*

What do the screens show for `CCCc1c(C)c2ccc(OCC(C)=O)cc2oc1=O`?
aSyn UTR act: -143*

Results for Cn1c(=O)c(C(=O)Nc2ncccc2O)c(O)c2ccccc21 ?
aSyn UTR act: -147*

How did COc1ccc(N=Nc2[nH]c3ccc(C)cc3c2O)cc1 do in these assays?
aSyn UTR act: -125*

What do the screens show for `COn1c(-c2ccc(Cl)cc2)nc2ccc(Cl)cc21`?
aSyn UTR act: -114*

What do the screens show for `O=[N+]([O-])c1cc2c(c(CSc3ncccn3)c1)OCOC2`?
aSyn UTR act: -63*

Screening results (PubChem BioAssay)
